High-throughput results: PubChem, Broad Institute
SUMO Mot1 rescue: SUMOylation pathway inhibition by Mot1-301 growth rescue; actives 1% (n = 320,000); S. cerevisiae Mot1-301 growth rescue, ATP luminescence, 38.5C; percent above DMSO median, 100 means doubled; growth rescue, % at 18.8 µM;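 active means every valid replicate shows activation above 250% relative to neutral control wells; inactive means the rest, any valid replicate at or below 250%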;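 further: OY570 slx delta 5 strain wells were the positive control but not used for scaling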
ALR H2O2 inh: blocks human ALR sulfhydryl oxidase activity | P55789 | purified ALR, DTT oxidation, H2O2 HRP-luminol luminescence | inhibition, % (test concentration not listed) | actives 3.8% (n = 290,000) | AID 485317;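 active means mean replicate inhibition above about 79%, with every replicate also reaching it, limit read from the data; inconclusive means only one of the two criteria met; inactive means mean below limit and not every replicate reaching it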
Target sequence (P55789 whole entry, looked up): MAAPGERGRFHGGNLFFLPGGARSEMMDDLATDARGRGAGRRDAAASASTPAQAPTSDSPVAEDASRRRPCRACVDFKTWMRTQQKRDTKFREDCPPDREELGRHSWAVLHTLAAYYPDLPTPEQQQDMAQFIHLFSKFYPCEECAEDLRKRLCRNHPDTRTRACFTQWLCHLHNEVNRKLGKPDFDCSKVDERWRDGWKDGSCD
HIF act: HIF pathway transcriptional activation. U2OS HRE-luciferase reporter, luminescence; normalized: DMSO 0%, desferrioxamine 100%. activation, % at 7.5 µM (by protocol). actives 0.32% (n = 300,000);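 active means mean activation of at least 10% of the iron chelator positive control signal, with at least half of replicates also reaching 10%; inconclusive means mean and replicate majority disagree about reaching 10%; inactive means mean and most replicates under 10%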
AI-2 QS modul: modulators of Vibrio harveyi AI-2 quorum sensing system; actives 0.4% (n = 300,000); Vibrio harveyi JMH597 AI-2 luminescence/OD600 ratio, 9 h; active compounds read low; strain lacks LuxN and CqsS sensors; 0 = neutral-control median; activity change, % at 7.5 µM; AID 2094; in the data active means activity change below about -75%, passing the limit was not always enough; inconclusive means no clear call, values can overlap the other calls;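 further: luminescence divided by OD600 gain over 9 h not by final OD600 alone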
An asterisk follows results filed as active; u = inconclusive; x = no result shown. Most compounds without a hit are left out; they make up all but 4.8% or so of the library.

SMILES | SUMO Mot1 rescue | ALR H2O2 inh | HIF act | AI-2 QS modul
O=C(NCCN1CCOCC1)c1cccc(NS(=O)(=O)c2ccc(Br)cc2)c1 | 316 | x | 0 | 16
Cc1ccc(N2CC(=O)N(NC(=O)CN3CCN(c4ccccc4)CC3)CC2=O)cc1 | 4 | 85* | -1 | 16
COc1ccc(Cc2nnc(NC(=O)Nc3ccccc3F)s2)cc1OC | 3 | -2 | 1 | -5
CCN1CCN(Cc2ccc(NC(=O)Nc3ccc(SC)cc3)cc2)CC1 | -3 | 96* | 3 | 0
CCC1COCCS(=O)(=O)N1Cc1cccc(C(F)(F)F)c1 (stereo unspecified) | -21 | 2 | 0 | 18
COc1ccc(S(=O)(=O)N2CCN(CC(=O)Nc3sccc3C(N)=O)CC2)cc1OC | -4 | 17 | x | x
COc1ccc(S(=O)(=O)N2CCC(c3cc(-c4cccc5ccccc45)n[nH]3)CC2)cc1 | -14 | x | 11* | 27
COc1ccc(/C=N/OCC(=O)N2CC3(C)CC2CC(C)(C)C3)cc1OC (stereo unspecified) | -2 | -4 | 0 | 3
C/C(=N\Nc1ccccn1)c1ccc(C(C)C)cc1 | 18 | -3 | 6 | -13
S=C(NCC1CCCO1)N1CCN(c2ccccc2)CC1 (stereo unspecified) | -13 | 98* | 0 | 10
Cc1ccc(/C=N/Nc2nc(C)cc(C)n2)cc1 | -18 | -11 | 1 | 23
O=C(/C=C/c1ccncc1)c1ccc2c(c1)OCCO2 | 0 | -1 | 1 | 21
Cc1ccc(C)c(NC(=O)CSc2n[nH]c(-c3ccncc3)n2)c1 | -1 | -32 | 0 | 6
C=Cc1ccc(C(=O)N2CCCC(Nc3ccc4c(c3)OCCO4)C2)cc1 (stereo unspecified) | x | x | -1 | 21
CC(CCc1ccccc1)NC(=O)CNC(=O)c1ccccc1Br (stereo unspecified) | 8 | -1 | -1 | 21
COc1ccc2nc(NC(=O)CSc3nccc(C)n3)sc2c1 | -13 | -5 | 39* | -13
CC1CC(C)CN(C(=O)C2CCCN(S(=O)(=O)c3cnc[nH]3)C2)C1 (stereo unspecified) | -9 | -7 | -1 | 16
COc1ccc(NC2CCCN(C(=O)CCN3CCOCC3)C2)cc1 (stereo unspecified) | -14 | 99* | 0 | 10
Cc1ccccc1OCC(=O)O/N=C(\N)c1ccncc1 | -24 | 5 | 3 | 23
Cc1ccc(-c2noc(CNS(=O)(=O)c3ccccc3)n2)cc1 | 11 | -13 | 1 | -26
CCCCOc1ccc(C(=O)NCC(=O)N(C)CC(=O)Nc2ccc(N3CCOCC3)cc2)cc1 | 189 | 41 | 1 | 5
Cc1cc(C(=O)CSc2nnnn2-c2ccc(O)cc2)c(C)n1C | -17 | 89* | 0 | 50
O=S(=O)(c1ccc2c(c1)CCN2)N1CCCC1 | -21 | 98* | x | x
CN(Cc1nc2ccccc2c(=O)[nH]1)C(=O)c1cc(C2CC2)nn1-c1ccccc1 | -11 | 18 | x | x
O=C(CN1C(=O)NC2(CCCCC2)C1=O)Nc1ccc(Cl)cc1 | 6 | 0 | x | x
SMILES | SUMO Mot1 rescue | ALR H2O2 inh | HIF act | AI-2 QS modul
CCc1ccc(NC(=O)CSc2nc3ccccc3nc2N2CCCC2)cc1 | 22 | 88* | 1 | 10
CC(=O)NS(=O)(=O)c1ccc(NC(=O)c2cc(-c3ccc(C)c(C)c3)nc3ccccc23)cc1 | 2 | 97* | 0 | 6
CCc1ccc(NC(=O)C(=O)NCC2CCCN2S(=O)(=O)c2cccs2)cc1 (stereo unspecified) | -7 | -9 | 0 | 34
CCOC(=O)C1CCN(S(=O)(=O)c2cccc(-c3cn4cccnc4n3)c2)CC1 | x | 98* | 0 | 8
CCN(CC)c1ccc(NC(=O)OC)cc1 | 262 | 91* | 0 | -3
C/C(=N\Nc1ccccn1)c1ccc(Br)s1 | 10 | 99* | 2 | 33
Cc1ccc(N2NC(=O)/C(=C\c3cc4c(cc3[N+](=O)[O-])OCO4)C2=O)cc1C | 33 | 94* | 0 | 25
CCOC(=O)C1CCN(S(=O)(=O)c2cccc(-c3csc(C)n3)c2)CC1 | 3 | 99* | 0 | 15
Cc1cccn2cc(-c3c[nH]c4ccccc34)nc12 | -4 | 98* | 0 | 7
O=C1CC(NS(=O)(=O)c2ccc([N+](=O)[O-])cc2)CN1c1cccc(F)c1 (stereo unspecified) | 13 | -33 | 1 | 5
Nc1c(C(=O)CSc2nc(-c3ccccc3)cs2)c(=O)[nH]c(=O)n1C1CC1 | 0 | 2 | x | x
O=C1NCCCC1C(=O)N/N=C/c1ccc(Cl)cc1 (stereo unspecified) | 20 | -7 | 0 | -49
CC(=O)C(Cc1ccccc1)NC(=O)COC(=O)CCN1C(=O)C2CC=CCC2C1=O (stereo unspecified) | -3 | -1 | 0 | 12
COc1cccc(CN2CC(C(=O)N(C)CC3CCOCC3)CCC2=O)c1 (stereo unspecified) | -7 | 4 | 0 | -10
COc1ccc(N2CCN(C(=O)CCn3nnc4ccccc43)CC2)cc1 | x | 90* | 0 | 10
O=c1c(O[C@@H]2O[C@H](CO)[C@@H](O)[C@H](O)[C@H]2O)c(-c2ccc(O)c(O)c2)oc2cc(O)cc(O)c12 | x | x | 0 | 15
Cc1oc(-c2ccccc2F)nc1CSCC(=O)NC1CCCC1 | 28 | -33 | 0 | 13
CCN(CC)c1ccc(NC(=O)CN2CCN(c3nc(C)cc(C)n3)CC2)cc1 | 2 | 98* | x | x
CCOC(=O)N1CCN(C(=O)CS(=O)Cc2nc(-c3cccc(C)c3)oc2C)CC1 (stereo unspecified) | -2 | 99* | 0 | 1
CC(=O)C1=C(O)C(=O)N(c2ccc(C(=O)O)cc2)C1c1ccc([N+](=O)[O-])cc1 (stereo unspecified) | -14 | 43 | -8 | 34
O=C(CCc1ccccc1)NNC(=S)NC(=O)c1ccc(Cl)cc1 | -9 | 99* | 0 | 37
C=CCn1c(SCC(=O)c2ccc(O)c(O)c2)nnc1-c1ccc(OC)cc1 | -9 | 91* | x | x
O=C(CN1CCN(Cc2ccc(Cl)cc2)CC1)N/N=C/c1cccs1 | 3 | -3 | 0 | 5
COc1cccc(/C=C2\Oc3cc(OC(=O)N4CCOCC4)ccc3C2=O)c1 | 266 | 1 | 0 | 6
COc1ccc(NC2CCCN(C(=O)CCN3CCCO3)C2)cc1 (stereo unspecified) | 5 | 96* | 0 | x
SMILES | SUMO Mot1 rescue | ALR H2O2 inh | HIF act | AI-2 QS modul
c1cncc(CN=C2Nc3ccccc3CS2)c1 | -1 | 98* | 0 | 0
Cc1ccc(S(=O)(=O)N2[C@@H](c3ccc(Cl)c(Cl)c3)C(C(=O)O)=C[C@H]2C(C)(C)C)cc1 | 312* | x | x | x
CCCCOC(=O)Nc1ccc(N2CCCCC2)cc1 | -24 | 78* | 1 | -39
Cc1cc(-c2n[nH]c(=S)n2/N=C/c2sccc2C)n[nH]1 | -7 | 58 | 0 | 19
O=C(CNC(=O)c1cccc(Cl)c1)NCCCSc1ccccc1 | -3 | -7 | 0 | 1
O=C(CC1C(=O)NCCN1Cc1cccc(C(F)(F)F)c1)NC1CCCCCC1 (stereo unspecified) | 7 | 0 | 0 | 20
COc1ccccc1CC(=O)Nc1ccccc1O | 2 | 89* | 0 | 6
COC(=O)Cc1[nH]n(-c2nc3ccccc3s2)c(=O)c1C(C)=Nc1ccc(C)cc1 | x | 98* | -6 | 5
Cc1nc2ccccc2c(=O)n1/N=C/c1ccc(O)cc1O | -1 | 43 | 0 | 10
